Test system: MCF10A
Assay: perturbation Mahalanobis distance of morphological profile vs DMSO controls (Mahalanobis distance (SD units)); higher = stronger morphological change, active = 7 or more
Conditions: 72 h
Method: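 MCF10A cells were seeded onto drugs dispensed acoustically into 384-well plates, using one dose per drug chosen from its human peak plasma concentration, and incubated for 72 h at 37 °C. Cells were stained for DNA, tubulin and mitochondria and imaged; 78 CellProfiler features were extracted, plate-normalised and compared with DMSO wells.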

[1] = screen batch: Batch1_Mahalanobis_Distance
[2] = screen batch: Batch2_Mahalanobis_Distance

Compound	perturbation Mahalanobis distance [1]	perturbation Mahalanobis distance [2]
COc1cccc2c1C(=O)c1c(O)c3c(c(O)c1C2=O)C[C@@](O)(C(=O)CO)C[C@@H]3O[C@H]1C[C@H](N)[C@H](O)[C@H](C)O1 [Doxorubicin] (0.18 µM)	11.1 (active)	16.7 (active)
O=C1CCC(N2C(=O)c3ccccc3C2=O)C(=O)N1 (configuration not stated) [Thalidomide] (19.4 µM)	2.34 (inactive)	2.83 (inactive)
CCN(CC)CCNC(=O)c1c(C)[nH]c(/C=C2\C(=O)Nc3ccc(F)cc32)c1C [Sunitinib] (0.73 µM)	3.08 (inactive)	2.88 (inactive)
CCn1cc(C(=O)O)c(=O)c2cc(F)c(N3CCNCC3)nc21 [Enoxacin] (62.4 µM)	7.28 (active)	4.85 (inactive)
CN1C[C@H]2c3ccccc3Oc3ccc(Cl)cc3[C@@H]2C1 [Asenapine] (0.07 µM)	2.56 (inactive)	2.47 (inactive)
CC[N+](C)(CC)CCOC(=O)C(O)(c1ccccc1)C1CCCCC1 (configuration not stated) [Oxyphenonium Bromide] (0.07 µM)	2.2 (inactive)	2.44 (inactive)
CC1CNc2c(cccc2S(=O)(=O)N[C@@H](CCCN=C(N)N)C(=O)N2CC[C@@H](C)C[C@@H]2C(=O)O)C1 (some centres not stated) [Argatroban] (6.9 µM)	3.61 (inactive)	2.75 (inactive)
c1ccc(CC2=NCCN2)cc1 [Tolazoline] (25 µM)	2.21 (inactive)	2.33 (inactive)
c1cnc2cc3c(cc2n1)C1CNCC3C1 [Varenicline] (0.24 µM)	2.52 (inactive)	2.29 (inactive)
OC(CCN1CCCCC1)(c1ccccc1)C1CCCCC1 (configuration not stated) [Trihexyphenidyl] (3.3 µM)	1.96 (inactive)	2.42 (inactive)
CC(C)(C)C(=O)OCC(=O)[C@H]1CC[C@H]2[C@@H]3CCC4=CC(=O)CC[C@]4(C)[C@H]3CC[C@]12C [Desoxycorticosterone Pivalate] (0.72 µM)	4.89 (inactive)	3.54 (inactive)
Nc1nc(N)c2nc(-c3ccccc3)c(N)nc2n1 [Triamterene] (2 µM)	3.18 (inactive)	4.38 (inactive)
COCCCC/C(=N\OCCN)c1ccc(C(F)(F)F)cc1 [Fluvoxamine] (3.9 µM)	2.43 (inactive)	2.47 (inactive)
C[N+](C)(C)CCOC(N)=O [Carbachol] (37 µM)	2.88 (inactive)	2.82 (inactive)
Cn1nnc2c(C(N)=O)ncn2c1=O [Temozolomide] (70.6 µM)	3.51 (inactive)	2.12 (inactive)
O=C(O)c1cnccn1 [Pyrazinoic Acid] (604.4 µM)	2.79 (inactive)	2.79 (inactive)
CCCc1nc(C(C)(C)O)c(C(=O)O)n1Cc1ccc(-c2ccccc2-c2nn[nH]n2)cc1 [Olmesartan] (10 µM)	2.22 (inactive)	2.24 (inactive)
CCOC(=O)c1ncn2c1CN(C)C(=O)c1cc(F)ccc1-2 [Flumazenil] (1.6 µM)	4.28 (inactive)	3.54 (inactive)
CN(C)CCCN1c2ccccc2Sc2ccc(C(F)(F)F)cc21 [Triflupromazine] (1.4 µM)	4.75 (inactive)	4.32 (inactive)
CCC(=O)NCC[C@@H]1CCc2ccc3c(c21)CCO3 [Ramelteon] (0.13 µM)	2.83 (inactive)	2.59 (inactive)
N=c1nc(N2CCCCC2)cc(N)n1O [Minoxidil] (6 µM)	6.53 (inactive)	2.8 (inactive)
C[N+](C)(C)CCOC(=O)CCC(=O)OCC[N+](C)(C)C [Succinylcholine Chloride] (12.65 µM)	2.23 (inactive)	2.84 (inactive)
CCC(CC)O[C@@H]1C=C(C(=O)O)C[C@H](N)[C@H]1NC(C)=O [Oseltamivir Acid] (6.45 µM)	2.37 (inactive)	3.03 (inactive)
CC(=O)O.C[C@H](N)C(=O)O.NCCCC[C@H](N)C(=O)O.N[C@@H](CCC(=O)O)C(=O)O.N[C@@H](Cc1ccc(O)cc1)C(=O)O [Glatiramer Acetate] (50 µM)	2.19 (inactive)	2.3 (inactive)
CNNCc1ccc(C(=O)NC(C)C)cc1 [Procarbazine] (13.6 µM)	2.07 (inactive)	2.28 (inactive)
C[C@@H](NCCCc1cccc(C(F)(F)F)c1)c1cccc2ccccc12 [Cinacalcet] (0.4 µM)	2.7 (inactive)	2.58 (inactive)

Source: the supplement of paper PMC6853941
